# Inconclusive results are not listed. Calls of active or inactive are those of the source. How the source made its calls: active means hit-call score of the fitted dose curve at least 0.9, where 1 is the maximum; inconclusive means response in the unintended direction; inactive means score below 0.9.
# Experiment: Tanguay_ZF_120hpf_SNOU_legacy: (Legacy) Oregon State University Tanguay Lab 120 Hour Post-fertilization zebrafish Assay for Snout Malformation (AID 2283637)
# Description: Tanguay_ZF_120hpf_legacy is a whole embryo, multiplexed endpoint assay using zebrafish larvae exposed for 120 hours post fertilization on a 96-well plate.Tanguay_ZF_120hpf_SNOU_legacy is one of one assay component(s) measured or calculated from the Tanguay_ZF_120hpf_legacy assay. It is designed to make measurements of zebrafish development as detected with brightfield microscopy of developing zebrafish embryos.Data from the assay component Tanguay_ZF_120hpf_SNOU_legacy was analyzed into 1 assay endpoints. This assay endpoint, Tanguay_ZF_120hpf_SNOU_legacy, was analyzed in the positive analysis fitting direction relative to DMSO as the negative control and baseline of activity. Using a type of morphology reporter, gain-of-signal activity can be used to understand changes in developmentals as they relate to the whole embryo. To generalize the intended target to other relatable targets, this assay endpoint is annotated to the zebrafish development intended target family, where the subfamily is embryonic snout morphogenesis.
# Zebrafish husbandry: Tropical 5D wild-type adult zebrafish were housed in at an approximate density of 1000 per 100 gallon tank at the Sinnhuber Aquatic Research Laboratory, Oregon State University, Corvallis, OR. Each tank was kept at standard laboratory conditions of 28C on a 14-h light/10-h dark photoperiod in fish water consisting of reverse osmosis water supplemented with a commercially available salt (Instant Ocean). Spawning funnels were placed into the tanks the night prior, and embryos were collected and staged. To increase bioavailability, the chorion was enzymatically removed using pronase (63.6mg/ml, >/= 3.5U/mg, Sigma-Aldrich: P5147) at 4 hours post fertilization (hpf) using a custom automated dechorionator.Chemical exposures: Six hpf dechorionated embryos were placed 1 embryo per well in a 96-well plate prefilled with 90 ul of EM using automated embryo placement systems (AEPS). Ten microliters of each row of dilution plate 2 was added to 2 exposure plates. The final DMSO concentration used was 0.64% (vol/vol). Thirty-two embryos were also exposed to 5uM trimethyltin chloride (positive control). Plates were sealed to prevent evaporation and foil covered to reduce light exposure and kept in a 28C incubator. Embryos were statically exposed until 120 hpf. At 24 hpf, embryos were assessed for photomotor response using a custom photomotor response analysis tool (PRAT) and for developmental toxicity endpoints (MO24: mortality at 24 hpf, DP: developmental progression, SM: spontaneous movement, and NC: notochord distortion). At 120 hpf, locomotor activity was measured using Viewpoint Zebralab and assessed for 18 endpoints. Zebrafish acquisition and analysis program (ZAAP), a custom program designed to inventory, acquire, and manage zebrafish data, was used to collect developmental endpoints as either present or absent (i.e., binary responses were recorded). If mortality occurred for an embryo (at either 24 or 120 hpf), the non-mortality endpoints were not measured.
Structure (SMILES),outcome,AC50
FC(F)(F)C(F)(F)C(F)(F)C(F)(F)C(F)(F)C(F)(F)CCI,inactive,
CC(=O)OC/C=C(\C)CCC=C(C)C,inactive,
OC[C@@H](O)[C@@H](O)[C@H](O)[C@H](O)CO,inactive,
Cc1nc(-c2ccc3c(c2)CCN(CCC2CCC(NC(=O)/C=C/c4ccc(F)cc4)CC2)CC3)no1 (stereo not given),inactive,
O=C(N[C@@H](Cc1ccccc1)[C@@H](O)C(=O)N1C[C@@H](O)[C@@H](O)C1)c1cc2cc(Cl)ccc2[nH]1,inactive,
NCC1(Cc2noc(=O)[nH]2)CCCCC1,inactive,
COc1ccc(S(=O)(=O)N2C(=O)[C@@](c3ccccc3OC)(N3C[C@H](O)C[C@H]3C(=O)N(C)C)c3cc(Cl)ccc32)c(OC)c1,inactive,
C[C@]12C=CC(=O)C=C1CC[C@@H]1[C@@H]2C(=O)C[C@@]2(C)[C@H]1CC[C@]2(O)C(=O)CO,inactive,
COC(=O)c1ccc(O)cc1,inactive,
Nc1ccc(S(=O)(=O)c2ccc(N)cc2)cc1,inactive,
CCc1c(C(=O)NN2CCCCC2)nn(-c2ccc(Cl)cc2Cl)c1-c1ccc(Br)cc1,inactive,
CCCCCCCCCCCCCCCCCC(=O)O,inactive,
Nc1ccccc1N,inactive,
Cc1ccc(C(C)C)c(O)c1,inactive,
CCCCc1ccc2c(n1)[C@@H](c1ccc(OC)cc1C[C@H](C)C(=O)O)[C@H](C(=O)O)[C@H]2c1ccc2c(c1)OCO2,inactive,
CC(C)(C)c1cc(O)c(C(C)(C)C)cc1O,,35.6 µM (active)
Cc1cccc(C)c1O,inactive,
CCOC(=O)CCC(=O)OCC,inactive,
CNCc1cc(F)ccc1Oc1ccc(Cl)c(Cl)c1,inactive,
Nc1nc(N)c2nc(CNc3ccc(C(=O)N[C@@H](CCC(=O)O)C(=O)O)cc3)cnc2n1,inactive,

Structure (SMILES),outcome,AC50
CCCCCCC(=O)OCC,inactive,
CCCCCCCCCCO,inactive,
Nc1ccc2c(c1)C(=O)c1ccccc1C2=O,inactive,
CCCCCCOCCO,inactive,
Cc1ccccc1Cl,inactive,
CNC(=O)[C@H]1O[C@@H](n2cnc3c(NCc4cc(Cl)ccc4OCc4cc(C)no4)ncnc32)[C@H](O)[C@@H]1N,inactive,
Cc1cc(=O)[nH]c(=S)[nH]1,inactive,
CC(C)c1ccc(C(=O)N=C(N)N)cc1S(C)(=O)=O,inactive,
O=C(O)CCCCC(=O)O,inactive,
NC(=O)Cn1c(=O)cc(CCN2CCN(c3nccc4sccc34)CC2)c2ccc(F)cc21,inactive,
O=[N+]([O-])C(CO)(CO)CO,inactive,
COc1cc(S(=O)(=O)O)c(C)cc1N=Nc1c(O)ccc2cc(S(=O)(=O)O)ccc12,inactive,
C=CCc1ccc(O)c(OC)c1,inactive,
c1cc(-c2ccncc2)ccn1,inactive,
CCCCCCCCCCCCCO,inactive,
O=c1c(O)c(-c2ccc(O)c(O)c2)oc2cc(O)cc(O)c12,inactive,
CCCCOC(=O)CCCCCCCCC(=O)OCCCC,inactive,
C=CCOC(=O)c1ccccc1C(=O)OCC=C,inactive,
Cc1cc(NC(=O)C(=O)O)cc(C)c1Oc1ccc(O)c2c1CCC2,,0.0742 µM (active)
Cc1cccc(Nc2cc(Cl)nc(SCC(=O)O)n2)c1C,inactive,
